In PubChem BioAssay (NCATS) one finds Potency and viability data, which are given here for 36 compounds.

Broadly, the viability is a read-out of living cells in per cent, often relative to untreated cells.

SMILES strings stand for the structures. Records with an inconclusive call do not appear. A number with no mark means an inactive call. Calls of active or inactive are those of the source. The call rests on the fitted dose curve; in most records, active means well fitted inhibition curve with a large enough effect; inconclusive means small, poorly fitted or top-dose-only effect; inactive means no such curve, though single readings can be large or run the other way.
Potency means the concentration at half of the fitted maximal effect.

One test concerns the target Retinaldehyde dehydrogenase 3 (Homo sapiens) (UniProt P47895). Kind of test: qHTS for Inhibitors of the Aldehyde Dehydrogenase Family (ALDH1A3) Primary screen (AID 2061315). As to conditions: ALDH inhibition qHTS; series mostly up to 56 µM.
In the case of `CC[C@H](C)/C=C(C)/C=C/C(=O)Cc1cc(O)c(C)c(O)c1C=O`, the Potency result is “inactive”. `O=C(NN1CCCCC1)c1nn(-c2ccc(Cl)cc2Cl)c(-c2ccc(C#Cc3ccc(C(F)(F)F)cc3)s2)c1CNS(=O)(=O)N1CCCC1`: the Potency result was “inactive”. The same measure, in the same setting: next, `CO[C@@H](Cc1ccc(OCCc2nc(-c3ccccc3)oc2C)c2ccsc12)C(=O)O`: “inactive”. Same read-out and setting: the entry for `CCC(Nc1ncnc2nc[nH]c12)c1nc2cccc(F)c2c(=O)n1-c1ccccc1` (centres undefined) is “inactive”; for `CCCNCCc1ccc(NS(=O)(=O)c2ccc(OC(F)(F)F)cc2)cc1` it is “inactive”; for `O=C(O)c1ccc(-n2cccc2/C=C2\SC(=O)N(Cc3ccc(Cl)cc3)C2=O)cc1` it is “inactive”. The same measure, in the same setting: next, `O=C(O)c1cc(O)c2cccc(O)c2c1O[C@@H]1O[C@H](CO)[C@@H](O)[C@H](O)[C@H]1O`: 6.31 µM (active); `O=C(O)COCCN1CCN([C@H](c2ccccc2)c2ccc(Cl)cc2)CC1`: “inactive”. As to `COCc1c(O)c(C(=O)O)c(C)c2c1OC(=O)c1c(C)cc(O)c(CO)c1O2`, the Potency entry is “inactive”.

System in the next test: not listed separately
The test can be described thus: BET inhibitor-based combinations targeting novel dependencies in MECOM-rearranged (r) AML: SET-2 cell line (AID 2202231). Further: nearly all actives have a fitted effect of over 35% in size.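 On viability: plate controls were DMSO treated cells for no effect and wells without cells for full effect.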 As to conditions: SET-2 AML cells viability, CellTiter-Glo luminescence, 48 h; viability: hits give low values, concentration not given here. Put shortly:
(§1)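 AML cell lines seeded at 500 cells/well, treated with 11-point dose curves for 48 h. Viability by CellTiter-Glo luminescence, normalised to DMSO and empty wells; activity expressed as AUC and per-cell-line Z-transformed AUC.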
Background: In ATP-based viability assays light output follows the ATP content of the culture.
For `CCCOc1ccc(C(=O)OCCN(CC)CC)cc1N`, the viability is 101%. Consider `Oc1c(Cl)cc(Cl)c2cccnc12`, for which the Potency is 8.33 µM (active).

Take `NC(N)=NC(N)=NCCc1ccccc1`: the Potency is 13.2 µM (active).

As to `CC(=O)O[C@H]1C[C@@H]2CC[C@@H]3[C@H](CC[C@@]4(C)[C@H]3C[C@H]([N+]3(C)CCCCC3)[C@@H]4OC(C)=O)[C@@]2(C)C[C@@H]1N1CCCCC1`, the viability is 116%. On the same count and under the same terms, the figure for `C[C@@H](CN1CC(=O)NC(=O)C1)N1CC(=O)NC(=O)C1` is 92.4%; for `O=c1ccn([C@@H]2O[C@H](CO)[C@H](O)[C@@H]2F)c(=O)[nH]1` it is 107%.

For the compound `OC[C@@H](O)[C@@H](O)[C@H](O)[C@@H](O)CO`, the viability was 117%. Turning to `CC1(C)CCC2=C(O1)c1ccccc1C(=O)C2=O`, the Potency is 18.6 µM (active). Take `CC(C)(Sc1cc(C(C)(C)C)c(O)c(C(C)(C)C)c1)Sc1cc(C(C)(C)C)c(O)c(C(C)(C)C)c1`: the viability was 103%.

Take `C[C@@H]1CN(CC(=O)Nc2ccc3c(c2)Cc2cccc(-c4cc(=O)cc(N5CCOCC5)o4)c2S3)C[C@H](C)O1`: the viability was 86.1%.

Consider `Cc1cc(NC(=O)Nc2ccc(N(C)C)cc2)c2cc(F)cc(F)c2n1`, for which the viability was 94.3%.

Turning to `CN(C)CCc1c[nH]c2ccc(CS(=O)(=O)N3CCCC3)cc12`, the viability was 115%. Consider `O=C(/C=C\n1cnc(-c2cc(C(F)(F)F)cc(C(F)(F)F)c2)n1)NNc1cnccn1`, for which the Potency is 0.742 µM (active). Still for that read-out and setting: next, `Nc1nc(Cl)nc2c1ncn2[C@H]1C[C@H](O)[C@@H](CO)O1`: 0.263 µM (active). On to `CCOC(=O)c1c(C)n(C)c2ccc(O)cc12`, for which the viability is 110%. For the compound `N[C@@H](CC(=O)N1CCn2c(nnc2C(F)(F)F)C1)Cc1cc(F)c(F)cc1F`, the viability is 112%.

For the compound `COC(c1ccccc1)(c1ccccc1)[C@H](Oc1nc(C)cc(C)n1)C(=O)O`, the viability was 106%. For `c1ccc2c(-c3cnn4cc(-c5ccc(N6CCNCC6)cc5)cnc34)ccnc2c1`, the Potency was 3.32 µM (active). Regarding `CCn1cc(C(=O)O)c(=O)c2cc(F)c(N3CCN(C)CC3)cc21`, the viability is 97.2%. In the case of `CCCCC(CC)COC(=O)C(C#N)=C(c1ccccc1)c1ccccc1` (centres undefined), the viability was 108%. Turning to `CCN(CC)CCCCNc1ncc2cc(-c3cc(OC)cc(OC)c3)c(NC(=O)NC(C)(C)C)nc2n1`, the Potency is 20.9 µM (active). On to `COc1cc(C(=O)NC2CCN(C)CC2)ccc1Nc1ncc2c(n1)N(C1CCCC1)CCC(=O)N2C(C)C`, for which the Potency was 23.5 µM (active).

System in a further test: not listed separately
The test can be described thus: BET inhibitor-based combinations targeting novel dependencies in MECOM-rearranged (r) AML: OCI-AML3 cell line (AID 2202232). Further: nearly all actives have a fitted effect of over 35% in size. As to conditions: CellTiter-Glo luminescence, 48 h; Potency: OCI-AML3 viability; series mostly up to 46 µM. Put shortly:
as §1
On to `CCCOc1ccc(C(=O)OCCN(CC)CC)cc1N`, for which the Potency entry was “inactive”. Same read-out and setting: next, `Oc1c(Cl)cc(Cl)c2cccnc12`: 16.6 µM (active); `COc1cccc2c1CCCC2CCCN1CCN(C2CCCCC2)CC1` (centres undefined): 11.8 µM (active); `NC(N)=NC(N)=NCCc1ccccc1`: 16.6 µM (active). In the case of `CC(=O)O[C@H]1C[C@@H]2CC[C@@H]3[C@H](CC[C@@]4(C)[C@H]3C[C@H]([N+]3(C)CCCCC3)[C@@H]4OC(C)=O)[C@@]2(C)C[C@@H]1N1CCCCC1`, the Potency entry is “inactive”. Take `C[C@@H](CN1CC(=O)NC(=O)C1)N1CC(=O)NC(=O)C1`: the Potency was 18.6 µM (active).

Regarding `O=c1ccn([C@@H]2O[C@H](CO)[C@H](O)[C@@H]2F)c(=O)[nH]1`, the Potency entry is “inactive”.

Consider `CC1(C)CCC2=C(O1)c1ccccc1C(=O)C2=O`, for which the Potency is 18.6 µM (active). The same measure, in the same setting: next, `CC(C)(Sc1cc(C(C)(C)C)c(O)c(C(C)(C)C)c1)Sc1cc(C(C)(C)C)c(O)c(C(C)(C)C)c1`: “inactive”; `Cn1c(Nc2ccc(C(F)(F)F)cc2)nc2cc(Oc3ccnc(-c4ncc(C(F)(F)F)[nH]4)c3)ccc21`: 2.95 µM (active); `Cc1cc(NC(=O)Nc2ccc(N(C)C)cc2)c2cc(F)cc(F)c2n1`: 8.11 µM (active). On the same count and under the same terms, the entry for `CN(C)CCc1c[nH]c2ccc(CS(=O)(=O)N3CCCC3)cc12` is “inactive”; for `CC(Cc1ccc(O)c(O)c1)(NN)C(=O)O` (centres undefined) it is “inactive”; for `Clc1ccc(C(Cn2ccnc2)OCc2ccc(Sc3ccccc3)cc2)c(Cl)c1` (centres undefined) it is “inactive”.

Consider `O=C(/C=C\n1cnc(-c2cc(C(F)(F)F)cc(C(F)(F)F)c2)n1)NNc1cnccn1`, for which the Potency was 1.18 µM (active). On the same count and under the same terms, the figure for `Nc1nc(Cl)nc2c1ncn2[C@H]1C[C@H](O)[C@@H](CO)O1` is 0.0833 µM (active); for `N[C@@H](CC(=O)N1CCn2c(nnc2C(F)(F)F)C1)Cc1cc(F)c(F)cc1F` it is “inactive”; for `c1ccc2c(-c3cnn4cc(-c5ccc(N6CCNCC6)cc5)cnc34)ccnc2c1` it is 2.95 µM (active).

As to `CCn1cc(C(=O)O)c(=O)c2cc(F)c(N3CCN(C)CC3)cc21`, the Potency result was “inactive”. Same read-out and setting: next, `CCCCC(CC)COC(=O)C(C#N)=C(c1ccccc1)c1ccccc1` (centres undefined): “inactive”. As for `CCN(CC)CCCCNc1ncc2cc(-c3cc(OC)cc(OC)c3)c(NC(=O)NC(C)(C)C)nc2n1`, the Potency is 16.6 µM (active). Still for that read-out and setting: next, `COc1cc(C(=O)NC2CCN(C)CC2)ccc1Nc1ncc2c(n1)N(C1CCCC1)CCC(=O)N2C(C)C`: 14.8 µM (active). Regarding `CC(C)(C)c1cc(C(C)(C)C)c(NC(=O)c2c[nH]c3ccccc3c2=O)cc1O`, the Potency is 20.9 µM (active).
